Inconclusive results are not listed. Calls of active or inactive are those of the source. Rule for the calls, unless noted: active = hit-call score of the fitted dose curve at least 0.9, where 1 is the maximum; inactive = score below 0.9.

This is an account of results in PubChem BioAssay (EPA / NIEHS).

Nuclear receptor subfamily 4 group A member 2 (Homo sapiens), sequence (P43354 whole entry, looked up): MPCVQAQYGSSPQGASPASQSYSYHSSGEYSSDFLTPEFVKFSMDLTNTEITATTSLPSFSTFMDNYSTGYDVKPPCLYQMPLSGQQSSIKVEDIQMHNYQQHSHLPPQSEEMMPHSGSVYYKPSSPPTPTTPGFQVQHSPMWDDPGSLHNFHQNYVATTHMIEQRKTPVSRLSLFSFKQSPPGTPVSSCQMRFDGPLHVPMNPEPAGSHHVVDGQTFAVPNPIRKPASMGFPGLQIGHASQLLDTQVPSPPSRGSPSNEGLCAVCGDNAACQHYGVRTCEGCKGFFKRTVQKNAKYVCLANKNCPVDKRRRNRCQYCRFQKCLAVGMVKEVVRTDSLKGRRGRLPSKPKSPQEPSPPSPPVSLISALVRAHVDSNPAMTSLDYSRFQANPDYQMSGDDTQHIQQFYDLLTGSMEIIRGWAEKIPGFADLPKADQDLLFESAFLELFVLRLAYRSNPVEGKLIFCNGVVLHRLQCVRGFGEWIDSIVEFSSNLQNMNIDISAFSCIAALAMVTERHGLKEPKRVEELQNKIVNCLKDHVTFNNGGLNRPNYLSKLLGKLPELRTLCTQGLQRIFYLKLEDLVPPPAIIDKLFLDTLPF
Transcriptional activator Myb (Homo sapiens), sequence (P10242 whole entry, looked up): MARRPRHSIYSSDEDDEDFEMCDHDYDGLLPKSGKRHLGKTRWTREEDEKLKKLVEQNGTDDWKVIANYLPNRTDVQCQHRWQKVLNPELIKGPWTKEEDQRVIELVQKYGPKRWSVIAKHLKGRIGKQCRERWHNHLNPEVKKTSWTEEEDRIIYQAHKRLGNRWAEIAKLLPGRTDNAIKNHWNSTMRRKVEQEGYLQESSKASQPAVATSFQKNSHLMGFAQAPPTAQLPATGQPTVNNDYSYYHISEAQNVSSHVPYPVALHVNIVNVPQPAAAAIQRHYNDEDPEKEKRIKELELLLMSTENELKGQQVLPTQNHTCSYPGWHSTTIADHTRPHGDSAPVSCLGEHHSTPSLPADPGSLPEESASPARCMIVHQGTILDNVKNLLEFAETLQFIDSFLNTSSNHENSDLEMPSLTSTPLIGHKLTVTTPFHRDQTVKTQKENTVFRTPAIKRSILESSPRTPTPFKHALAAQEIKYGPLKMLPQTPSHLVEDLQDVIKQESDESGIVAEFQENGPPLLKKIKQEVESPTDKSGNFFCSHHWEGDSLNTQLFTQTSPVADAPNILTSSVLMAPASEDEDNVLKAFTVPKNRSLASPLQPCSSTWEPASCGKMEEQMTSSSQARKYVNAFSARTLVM

The target in the first assay is Nuclear receptor subfamily 4 group A member 2 (Homo sapiens) (UniProt P43354). The assay can be described thus: ATG_NURR1_TRANS: Attagene TRANS-FACTORIAL HepG2 Assay for human Nuclear Receptor Related Protein 1 (NURR1) (AID 2282985; active = hit-call score of the fitted dose curve at least 0.9, where 1 is the maximum). The note with it: HepG2 Attagene TRANS reporter, mRNA readout. The procedure, abridged:
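Endpoint: reporter mRNA increase relative to DMSO. HepG2 cells transfected with reporter units, treated 24 h; RNA processed by RT-PCR, labelling, HpaI digestion and capillary electrophoresis.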
Broadly, the AC50 is the concentration at which the activity in the assay is half-maximal. In the case of `CC(C)C[C@H]1C(=O)N2CCC[C@H]2[C@]2(O)O[C@](NC(=O)[C@@H]3C=C4c5cccc6[nH]c(Br)c(c56)C[C@H]4N(C)C3)(C(C)C)C(=O)N12`, the AC50 is 5.67 µM (active).

As to `CC1(C)[C@H]2CC[C@]1(C)[C@H](O)C2`, the call was inactive.

As to `O=C1c2ccccc2C(=O)N1SC1CCCCC1`, the call was inactive.

As to `O=C1CCCCCCCCCCCCCCO1`, the molecule was called inactive.

For the molecule `CCC(C)(O)CCC=C(C)C` (stereo not given), the result was inactive.

With `Cc1ccc(C(C)C)cc1O`, the call was inactive.

On to `Nc1cc([N+](=O)[O-])ccc1O`, for which the outcome was inactive.

As for `O=C(O)c1cn(-c2ccc(F)cc2)c2cc(N3CCNCC3)c(F)cc2c1=O`, the outcome was inactive.

Take `N#Cc1ccccc1`: the molecule was classed as inactive.

Regarding `CCCCC(CC)COC(=O)/C=C\C(=O)OCC(CC)CCCC` (stereo not given), the molecule was called inactive.

With `O=Cc1ccc(F)cc1`, the result was inactive.

Take `CCCCCCOC(=O)CCCCC`: the result was inactive.

As for `C=CC(=O)OCC(O)COc1ccccc1` (stereo not given), the molecule was called inactive.

For `NC(N)=NC(=O)c1nc(Cl)c(N)nc1N`, the molecule was classed as inactive.

With `CC(C=O)Cc1ccc(C(C)C)cc1` (stereo not given), the molecule was classed as inactive.

Take `COc1ccnc(CS(=O)c2nc3cc(OC(F)F)ccc3[nH]2)c1OC` (stereo not given): the molecule was classed as inactive.

For the molecule `COC(=O)c1ccc(C)cc1`, the molecule was classed as inactive.

As for `O=[N+]([O-])c1ccc(C=Cc2ccc([N+](=O)[O-])cc2S(=O)(=O)O)c(S(=O)(=O)O)c1`, the molecule was called inactive.

Regarding `Cc1cccc(Nc2ccccc2C(=O)O)c1C`, the molecule was called inactive.

As to `CCCCC(CC)COCCC#N` (stereo not given), the molecule was called inactive.

Turning to `CC(=O)C(C)=O`, the molecule was classed as inactive.

In the case of `CC1(C)[C@H](C(=O)OCc2cccc(Oc3ccccc3)c2)[C@@H]1C=C(Cl)Cl`, the result was inactive.

Take `CO[Si](C)(OC)c1ccccc1`: the molecule was classed as inactive.

For the molecule `Cc1c(N(C)C)c(=O)n(-c2ccccc2)n1C`, the call was inactive.

The next assay deals with Transcriptional activator Myb (Homo sapiens) (UniProt P10242). Nature of the assay: ATG_Myb_CIS: Attagene CIS-FACTORIAL HepG2 Assay for human Myeloblastosis (Myb) Proto-Oncogene Transcription Factor (AID 2282986). The note with it: HepG2 Attagene CIS-FACTORIAL Myb reporter transcription; actives raise or lower the signal. The procedure, abridged:
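Fluorescence signals from capillary electrophoresis of RT-PCR-amplified reporter cDNA give the read-out. Cells: HepG2 transfected with multiple cis-regulated reporter units. Exposure lasts 24 hours; DMSO defines baseline for gain or loss of signal.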
Turning to `Cc1cccc(C)c1[N+](=O)[O-]`, the call was inactive.

As to `O=Nc1ccc(Nc2ccccc2)cc1`, the molecule was called inactive.

On to `CC(C)C[C@H]1C(=O)N2CCC[C@H]2[C@]2(O)O[C@](NC(=O)[C@@H]3C=C4c5cccc6[nH]c(Br)c(c56)C[C@H]4N(C)C3)(C(C)C)C(=O)N12`, for which the outcome was inactive.

Take `Nc1cccc(S(=O)(=O)c2cccc(N)c2)c1`: the result was inactive.

`O=C(O)CCSCCC(=O)O`: the molecule was classed as inactive.

On to `CC1(C)[C@H]2CC[C@]1(C)[C@H](O)C2`, for which the call was inactive.

Regarding `Cc1ccc2n[nH]nc2c1`, the result was inactive.

Take `CC(c1cc2ccccc2s1)N(O)C(N)=O` (stereo not given): the molecule was called inactive.

In the case of `CC1(C)[C@@H]2CC[C@@]1(C)[C@H](O)C2`, the molecule was called inactive.

Consider `O=C1c2ccccc2C(=O)N1SC1CCCCC1`, for which the call was inactive.

As for `O=C1CCCCCCCCCCCCCCO1`, the molecule was called inactive.

In the case of `CCC(C)(O)CCC=C(C)C` (stereo not given), the molecule was classed as inactive.

`N#Cc1ccc(CC(=NNC(=O)Nc2ccc(OC(F)(F)F)cc2)c2cccc(C(F)(F)F)c2)cc1`: the molecule was classed as inactive.

With `Cc1ccc(C(C)C)cc1O`, the molecule was called inactive.

In the case of `Nc1cc([N+](=O)[O-])ccc1O`, the molecule was classed as inactive.

For the molecule `O=C(O)c1cn(-c2ccc(F)cc2)c2cc(N3CCNCC3)c(F)cc2c1=O`, the call was inactive.

With `S=C(S)NCCNC(=S)S`, the call was inactive.

For the molecule `N#Cc1ccccc1`, the outcome was inactive.

As for `CCCCC(CC)COC(=O)/C=C\C(=O)OCC(CC)CCCC` (stereo not given), the outcome was inactive.

Turning to `CCCCCCC#CC(=O)OC`, the molecule was classed as inactive.

For the molecule `O=Cc1ccc(F)cc1`, the molecule was called inactive.

Turning to `CCCCCCOC(=O)CCCCC`, the result was inactive.

As for `C=CC(=O)OCC(O)COc1ccccc1` (stereo not given), the call was inactive.

Regarding `FC1(F)C(F)(F)C(F)(F)C2(F)C(F)(C1(F)F)C(F)(F)C(F)(F)C1(F)C(F)(F)C(F)(F)C(F)(F)C(F)(F)C12F` (stereo not given), the molecule was classed as inactive.

As to `NC(N)=NC(=O)c1nc(Cl)c(N)nc1N`, the outcome was inactive.

For the molecule `CC(C=O)Cc1ccc(C(C)C)cc1` (stereo not given), the outcome was inactive.

For the molecule `COc1ccnc(CS(=O)c2nc3cc(OC(F)F)ccc3[nH]2)c1OC` (stereo not given), the molecule was classed as inactive.

Consider `COC(=O)c1ccc(C)cc1`, for which the call was inactive.

Turning to `O=[N+]([O-])c1ccc(C=Cc2ccc([N+](=O)[O-])cc2S(=O)(=O)O)c(S(=O)(=O)O)c1`, the result was inactive.

`Cc1cccc(Nc2ccccc2C(=O)O)c1C`: the molecule was called inactive.

For the molecule `CCCCC(CC)COCCC#N` (stereo not given), the outcome was inactive.

On to `O=C(O)c1ccc([N+](=O)[O-])cc1`, for which the molecule was classed as inactive.

In the case of `Cc1cc(C2(c3cc(C)c(O)cc3C)OS(=O)(=O)c3ccccc32)c(C)cc1O`, the call was inactive.

`CC(=O)C(C)=O`: the outcome was inactive.

In the case of `CC1(C)[C@H](C(=O)OCc2cccc(Oc3ccccc3)c2)[C@@H]1C=C(Cl)Cl`, the outcome was inactive.

Take `CO[Si](C)(OC)c1ccccc1`: the molecule was called inactive.

For the molecule `Cc1c(N(C)C)c(=O)n(-c2ccccc2)n1C`, the result was inactive.

`Nc1ccc(F)c([N+](=O)[O-])c1`: the outcome was inactive.

The target of the next assay is Nuclear respiratory factor 1 (Homo sapiens) (UniProt Q16656). The assay can be described thus: ATG_NRF1_CIS: Attagene CIS-FACTORIAL HepG2 Assay for human Nuclear Respiratory Factor 1 (NRF1) Orphan Gene (AID 2282987). The note with it: HepG2 NRF1 cis-element reporter, Attagene multiplex; actives raise or lower the signal. The procedure, abridged: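 Transcriptional reporter readout, one component of a 52-endpoint multiplexed HepG2 panel. Exposure 24 h; mRNA detected via RT-PCR and fluorescent capillary electrophoresis; fitting in both directions against DMSO.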
Nuclear respiratory factor 1 (Homo sapiens), sequence (Q16656 whole entry, looked up): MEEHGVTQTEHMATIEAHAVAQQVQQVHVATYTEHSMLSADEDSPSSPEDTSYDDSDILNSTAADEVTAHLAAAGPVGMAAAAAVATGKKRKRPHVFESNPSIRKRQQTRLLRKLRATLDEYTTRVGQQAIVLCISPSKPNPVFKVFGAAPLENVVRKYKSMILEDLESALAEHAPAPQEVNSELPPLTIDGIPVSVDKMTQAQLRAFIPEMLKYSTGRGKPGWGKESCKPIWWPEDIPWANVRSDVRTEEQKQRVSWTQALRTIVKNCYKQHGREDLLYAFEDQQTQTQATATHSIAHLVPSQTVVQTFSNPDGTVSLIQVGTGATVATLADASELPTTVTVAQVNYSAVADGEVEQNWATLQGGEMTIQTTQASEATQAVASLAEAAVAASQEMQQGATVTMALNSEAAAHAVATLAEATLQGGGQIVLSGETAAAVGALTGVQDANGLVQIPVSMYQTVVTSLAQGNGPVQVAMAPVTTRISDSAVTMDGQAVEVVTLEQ
`Cc1cccc(C)c1[N+](=O)[O-]`: the result was inactive.

Take `O=Nc1ccc(Nc2ccccc2)cc1`: the AC50 was 56.3 µM (active).

Turning to `CC(C)C[C@H]1C(=O)N2CCC[C@H]2[C@]2(O)O[C@](NC(=O)[C@@H]3C=C4c5cccc6[nH]c(Br)c(c56)C[C@H]4N(C)C3)(C(C)C)C(=O)N12`, the concentration at half-maximal activity (AC50) was 3.24 µM (active).

As for `Nc1cccc(S(=O)(=O)c2cccc(N)c2)c1`, the molecule was classed as inactive.

Regarding `O=C(O)CCSCCC(=O)O`, the outcome was inactive.

For the molecule `CC1(C)[C@H]2CC[C@]1(C)[C@H](O)C2`, the result was inactive.

Take `Cc1ccc2n[nH]nc2c1`: the call was inactive.

On to `CC(c1cc2ccccc2s1)N(O)C(N)=O` (stereo not given), for which the molecule was called inactive.

On to `CC1(C)[C@@H]2CC[C@@]1(C)[C@H](O)C2`, for which the call was inactive.

Take `O=C1c2ccccc2C(=O)N1SC1CCCCC1`: the result was inactive.

As to `O=C1CCCCCCCCCCCCCCO1`, the molecule was classed as inactive.

Consider `CCC(C)(O)CCC=C(C)C` (stereo not given), for which the outcome was inactive.

Take `N#Cc1ccc(CC(=NNC(=O)Nc2ccc(OC(F)(F)F)cc2)c2cccc(C(F)(F)F)c2)cc1`: the molecule was called inactive.

As for `Cc1ccc(C(C)C)cc1O`, the call was inactive.

For the molecule `Nc1cc([N+](=O)[O-])ccc1O`, the molecule was classed as inactive.

On to `O=C(O)c1cn(-c2ccc(F)cc2)c2cc(N3CCNCC3)c(F)cc2c1=O`, for which the outcome was inactive.

As for `S=C(S)NCCNC(=S)S`, the result was inactive.

For `N#Cc1ccccc1`, the outcome was inactive.

Turning to `CCCCC(CC)COC(=O)/C=C\C(=O)OCC(CC)CCCC` (stereo not given), the call was inactive.

Regarding `CCCCCCC#CC(=O)OC`, the result was inactive.

Regarding `O=Cc1ccc(F)cc1`, the result was inactive.

Turning to `CCCCCCOC(=O)CCCCC`, the molecule was called inactive.

Turning to `C=CC(=O)OCC(O)COc1ccccc1` (stereo not given), the molecule was classed as inactive.

As to `FC1(F)C(F)(F)C(F)(F)C2(F)C(F)(C1(F)F)C(F)(F)C(F)(F)C1(F)C(F)(F)C(F)(F)C(F)(F)C(F)(F)C12F` (stereo not given), the result was inactive.

As for `NC(N)=NC(=O)c1nc(Cl)c(N)nc1N`, the result was inactive.

With `CC(C=O)Cc1ccc(C(C)C)cc1` (stereo not given), the call was inactive.

Regarding `COc1ccnc(CS(=O)c2nc3cc(OC(F)F)ccc3[nH]2)c1OC` (stereo not given), the result was inactive.

`COC(=O)c1ccc(C)cc1`: the result was inactive.

For the molecule `O=[N+]([O-])c1ccc(C=Cc2ccc([N+](=O)[O-])cc2S(=O)(=O)O)c(S(=O)(=O)O)c1`, the molecule was called inactive.

Regarding `Cc1cccc(Nc2ccccc2C(=O)O)c1C`, the result was inactive.

For the molecule `CCCCC(CC)COCCC#N` (stereo not given), the result was inactive.

`O=C(O)c1ccc([N+](=O)[O-])cc1`: the molecule was called inactive.

For the molecule `Cc1cc(C2(c3cc(C)c(O)cc3C)OS(=O)(=O)c3ccccc32)c(C)cc1O`, the molecule was classed as inactive.

For `CC(=O)C(C)=O`, the call was inactive.

`CC1(C)[C@H](C(=O)OCc2cccc(Oc3ccccc3)c2)[C@@H]1C=C(Cl)Cl`: the molecule was classed as inactive.

Take `CO[Si](C)(OC)c1ccccc1`: the call was inactive.

In the case of `Cc1c(N(C)C)c(=O)n(-c2ccccc2)n1C`, the call was inactive.

`Nc1ccc(F)c([N+](=O)[O-])c1`: the molecule was classed as inactive.
